The text below walks through data of PubChem BioAssay (NCATS).

Inconclusive results are not listed. A call without a number means that no potency is given here. Activity calls are given as the source filed them. Calls come from the whole dose curve; as a rule, active = well fitted cell-killing curve with a large enough effect; inconclusive = small, poorly fitted or top-dose-only effect; inactive = flat fitted curve, though single readings scatter.
Potency is the fitted concentration of half-maximal effect.

The experiment is described as follows: Quantitative highthroughput screen to assess conditional lethalithy of NOMO1 cells grown in RPMI1640 with untreated serum (RPMI+s) (AID 1963876). Note: nearly all actives have a fitted effect of over 35% in size. The following applies: NOMO1 AML cells in RPMI+serum, CellTiter-Glo viability, 48 h; series mostly up to 45.8 µM. The text has this: Assay Provider: Jason Cantor Ph.D.
Department of Biochemistry
University of Wisconsin-Madison, Madison, WI, USA
Chemical screening studies have identified drug sensitivities across hundreds of cancer cell lines but most putative therapeutics fail to translate. Discovery and development of drug candidates in models that more accurately reflect nutrient levels in human blood is a major challenge. Here we performed high-throughput screens in conventional versus Human Plasma-Like Medium (HPLM) to identify compounds that were "missed" when screening using the artificial culture condition. Sets of conditional anticancer compounds spanned phases of clinical development and included non-oncology drugs were assessed. […] We also traced conditional phenotypes for several chemotherapeutics to availability of HPLM-specific metabolites and confirmed others for compounds whose reported targets are encoded by nonessential genes. Our findings establish generalizable strategies for exploiting conditional lethality in HPLM to reveal therapeutic candidates and mechanisms of action in cancer cells.
Described herein are the results of each viability screens against three cell lines: NOMO1 (an acute myeloid leukemia cell line); P12-Ichikawa (a T-cell acute lymphoblastic leukemia); and SEM (a B-cell ALL). Each assay was screened using 3 different cell culture media: homemade human plasma-Like medium with 10% dialyzed fetal bovine serum (HPLM+ds); RPMI1640 with 10% untreated FBS and 5mM glucose (RPMI+s); and RPMI1640 with 10% dialyzed fetal bovine serum and 5 mM glucose (RPMI+ds).
PROTOCOL TABLE (as described by Inglese J, Shamu CE and Guy RK. 2007)
SEQUENCE No. (e.g., 1, 2, 3, etc.); […] (e.g., Cells, Incubation, Reagent, etc.); VALUE and DESCRIPTION.
1; Cells; 5 uL; white, solid bottom 1536-well Greiner assay plate.
2; Compounds; 23 nL; Kalypsis pin tool (Wako USA) equipped with a 1536-well pin head to transfer to the assay plates.
3; Incubation; 48 hours; 37C incubation.
4; Reagent; 3 uL; CellTiter Glo (Promega).
5; Incubation; 5 min, room temperature
6; Detection; Luminescence, Viewlux PerkinElmer.
NOTES (numbers refer to Sequence numbers above)
1. Briefly, 5 ul of cell reagent was dispensed using a Multidrop Combi Dispenser. The NOMO1 and SEM cells were plated at 500 cells/well and the P12-Ichikawa line at 1000 cells/well.
2. After seeding the cells, 23 nL of MIPE 4.1 library compounds (in DMSO) were added to each plate using a Kalypsys 1536 Pintool dispenser. Bortezomib at final concentration of […] and DMSO were added to each plate as positive and negative controls respectively. For each screen, MIPE 4.1 compounds were added over an eleven-point concentration range […] in 3-fold dilutions.
3. Each plate was covered with a stainless steel gasketed lid to prevent evaporation and incubated for 48 hour at 37C, 95% relative humidity, and 5% CO2.
4-5. Three microliter CellTilter-GloTM luminescent substrate mix (Promega) reagent was added to the assay plate and incubated at room temperature for 5 min.
6. The luminescence signal was measured using a ViewLux (PerkinElmer) multiplate reader with a 2 second exposure time per plate. Data for each compound were normalized as percent viability such that measurements for DMSO and the empty well controls in each plate were defined as 100% and 0%, respectively.
(In general: In ATP-based viability assays light output follows the ATP content of the culture.)
As for `CCCCCCNC(=O)n1cc(F)c(=O)[nH]c1=O`, the Potency result is “inactive”.

For `C[C@H]1C[C@H]2[C@@H]3CCC4=CC(=O)C=C[C@]4(C)[C@@H]3C(=O)C[C@]2(C)[C@@]1(O)C(=O)CO`, the Potency entry is “inactive”.

As for `Cc1[nH]nc2ccc(-c3cncc(OC[C@@H](N)Cc4ccccc4)c3)cc12`, the Potency was 2.96 µM (active).

Regarding `CCCCS(=N)(=O)CCC(N)C(=O)O` (stereo not given), the Potency result is “inactive”.

As for `COc1ccc2c3n(c(=NC(=O)c4cccnc4)nc2c1OC)CCN3`, the Potency entry was “inactive”.

Consider `O=C(NC1CC1)c1cccc(-c2ccc3c(NC(=O)C4CC4)n[nH]c3c2)c1`, for which the Potency is 23.5 µM (active).

Turning to `Cc1c(O)cccc1C(=O)N[C@@H](CSc1ccccc1)[C@H](O)CN1C[C@H]2CCCC[C@@H]2C[C@@H]1C(=O)NC(C)(C)C`, the Potency result is “inactive”.

With `N#CC(=C1Nc2ccccc2S1)c1ccnc(OCc2ccc(CN3CCOCC3)cc2)n1`, the Potency is 8.33 µM (active).

Take `C[C@](Cc1c[nH]c2ccccc12)(NC(=O)OC1C2CC3CC(C2)CC1C3)C(=O)NC[C@H](NC(=O)CCC(=O)O)c1ccccc1` (stereo not given in full): the Potency entry was “inactive”.

Regarding `CCC(C)(C)c1ccc(CC(C)CN2C[C@@H](C)O[C@@H](C)C2)cc1` (stereo not given in full), the Potency result was “inactive”.

In the case of `Cc1cn2cc(C(=O)N(C)CCO)cc(N[C@@H]3CCOc4cccc(C)c43)c2n1`, the Potency result is “inactive”.

Consider `COC1=C2C[C@@H](C)C[C@H](OC)[C@@H](O)[C@@H](C)C=C(C)[C@H](OC(N)=O)[C@@H](OC)C=CC=C(C)C(=O)NC(=CC1=O)C2=O`, for which the Potency is 23.5 µM (active).

As to `CC(=O)OCC(=O)[C@@]1(O)CC[C@H]2[C@@H]3CCC4=CC(=O)CC[C@]4(C)[C@@H]3C(=O)C[C@@]21C`, the Potency entry is “inactive”.

As for `CCCOc1ccc(C(=O)OCCN(CC)CC)cc1N`, the Potency result is “inactive”.

As to `CCC[C@@H](NC(=O)[C@@H]1[C@H]2CCC[C@@H]2CN1C(=O)[C@@H](NC(=O)[C@@H](NC(=O)c1cnccn1)C1CCCCC1)C(C)(C)C)C(=O)C(=O)NC1CC1`, the Potency result was “inactive”.

Regarding `Cc1cc(C(=O)N2CCN(c3cccc(Cl)c3)CC2)n(-c2ccccc2)n1`, the Potency was 7.43 µM (active).

`CC(C(C)N1CC(=O)NC(=O)C1)N1CC(=O)NC(=O)C1` (stereo not given): the Potency entry was “inactive”.

Consider `CC1(C)CC(=O)c2c(C(F)(F)F)nn(-c3ccc(C(N)=O)c(NC4CCC(O)CC4)c3)c2C1` (stereo not given), for which the Potency is 0.209 µM (active).

Consider `COc1cc(O)c2c(c1)C1OC1C[C@H](O)[C@H](O)C(=O)C=CC[C@H](C)OC2=O` (stereo not given in full), for which the Potency is 13.2 µM (active).

In the case of `Cc1ccccc1C(C(=O)NC1CCCCC1)N(C(=O)Cn1ccnc1C)c1cccc(F)c1` (stereo not given), the Potency entry was “inactive”.

Take `Cc1nc2c([nH]1)CCN(C(=O)c1ccc(NC(=O)c3ccccc3-c3ccccc3)cc1)c1ccccc1-2`: the Potency result is “inactive”.

Consider `CC(C=CC=C(C)C=CC1=C(C)CCCC1(C)C)=CC=CC=C(C)C=CC=C(C)C=CC1=C(C)CCCC1(C)C`, for which the Potency result is “inactive”.

On to `CCC(C)N(C)C(=O)c1cc2ccccc2c(-c2ccccc2Cl)n1` (stereo not given), for which the Potency entry was “inactive”.

Consider `CCOc1cc(N2CCC(O)CC2)ccc1Nc1ncc2c(n1)N(C)c1ccccc1C(=O)N2C`, for which the Potency is 0.332 µM (active).

Take `CO[C@@H](C(=O)N1Cc2[nH]nc(NC(=O)c3ccc(N4CCN(C)CC4)cc3)c2C1)c1ccccc1`: the Potency is 0.148 µM (active).

Turning to `Cn1cc(-c2ccncc2)c(-c2ccc(OCc3ccc4ccccc4n3)cc2)n1`, the Potency entry was “inactive”.

Regarding `CS(=O)c1ccc(-c2nc(-c3ccc(F)cc3)c(-c3ccncc3)[nH]2)cc1` (stereo not given), the Potency was 6.79 µM (active).

Take `CO[C@H]1C[C@@H]2CC[C@@H](C)[C@@](O)(O2)C(=O)C(=O)N2CCCC[C@@H]2C(=O)O[C@H]([C@H](C)C[C@@H]2CC[C@H](OP(C)(C)=O)[C@H](OC)C2)CC(=O)[C@H](C)C=C(C)[C@@H](O)[C@@H](OC)C(=O)[C@H](C)C[C@H](C)C=CC=CC=C1C`: the Potency result is “inactive”.

Turning to `O=c1[nH]nc(OCCCc2ccc(Cl)cc2)c(NCc2cccnc2)c1Br`, the Potency is 11.8 µM (active).

Take `C[C@@H]1O[C@@H](O[C@H]2CC[C@@]3(C)[C@H](CC[C@@H]4[C@H]3C[C@@H](O)[C@]3(C)[C@@H](C5=CC(=O)OC5)CC[C@]43O)C2)C[C@H](O)[C@@H]1O[C@H]1C[C@H](O)[C@H](O[C@H]2C[C@H](O)[C@@H](O)[C@@H](C)O2)[C@H](C)O1` (stereo in doubt): the Potency was 0.605 µM (active).

As for `CN(C)CC=CC(=O)Nc1cc2c(Nc3ccc(F)c(Cl)c3)ncnc2cc1O[C@H]1CCOC1`, the Potency was 1.87 µM (active).

For the molecule `COC(=O)Nc1nc2ccc(S(=O)c3ccccc3)cc2[nH]1` (stereo not given), the Potency result is “inactive”.

Turning to `CC(C)C[C@@H](N)[C@H](O)C(=O)N[C@H](C(=O)N[C@H](C(=O)N[C@@H](CC(=O)O)C(=O)O)C(C)C)C(C)C`, the Potency result was “inactive”.

Turning to `OCCn1cc(-c2cnc3nnn(Cc4ccc5ncccc5c4)c3n2)cn1`, the Potency entry is “inactive”.

`CN(C)c1cc(NC(=O)CNC(C)(C)C)c(O)c2c1C[C@@H]1C[C@H]3[C@H](N(C)C)C(=O)C(C(N)=O)=C(O)[C@@]3(O)C(=O)C1=C2O`: the Potency result was “inactive”.

`COc1ccc(-c2ccc3c(N4CCOCC4)nc(N4C[C@@H](C)O[C@@H](C)C4)nc3n2)cc1CO`: the Potency was 2.96 µM (active).

Regarding `O=C(C=Cc1c(C(=O)O)[nH]c2cc(Cl)cc(Cl)c12)Nc1ccccc1`, the Potency entry was “inactive”.

As for `O=S(=O)(N=Cc1c(O)ccc2ccccc12)c1cccs1`, the Potency result was “inactive”.

For `C[C@H](NC(=O)C(C#N)=Cc1cccc(Br)n1)c1ccccc1`, the Potency was 2.64 µM (active).

On to `Cc1nc(NC(=O)N2CCC[C@@H]2C(N)=O)sc1-c1csc(C(C)(C)C)n1`, for which the Potency was 2.35 µM (active).
